# From PubChem
# Mdm2 MdmX PPI: human Mdm2/MdmX binding inhibition. 330,000 compounds, 3% hits. SaOS-2 split-luciferase Mdm2/MdmX complementation, luminescence. inhibition, % at 8 µM. AID 485346;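 active = inhibition of at least 50% at 8 µM in the primary screen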
# Target sequence (O15151 whole entry, looked up): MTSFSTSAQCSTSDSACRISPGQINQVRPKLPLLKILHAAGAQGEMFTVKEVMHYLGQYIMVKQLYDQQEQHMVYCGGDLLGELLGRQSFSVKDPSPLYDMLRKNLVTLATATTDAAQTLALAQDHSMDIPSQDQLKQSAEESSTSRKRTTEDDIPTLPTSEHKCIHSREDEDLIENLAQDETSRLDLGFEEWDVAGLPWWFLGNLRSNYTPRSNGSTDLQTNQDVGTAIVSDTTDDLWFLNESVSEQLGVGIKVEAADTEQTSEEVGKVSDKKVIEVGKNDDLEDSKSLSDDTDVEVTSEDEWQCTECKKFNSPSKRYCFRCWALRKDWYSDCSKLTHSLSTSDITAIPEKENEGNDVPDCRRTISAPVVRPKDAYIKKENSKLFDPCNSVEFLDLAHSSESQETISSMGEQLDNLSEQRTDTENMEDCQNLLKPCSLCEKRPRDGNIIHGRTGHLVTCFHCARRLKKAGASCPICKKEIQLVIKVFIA
# Target sequence (Q00987 whole entry, looked up): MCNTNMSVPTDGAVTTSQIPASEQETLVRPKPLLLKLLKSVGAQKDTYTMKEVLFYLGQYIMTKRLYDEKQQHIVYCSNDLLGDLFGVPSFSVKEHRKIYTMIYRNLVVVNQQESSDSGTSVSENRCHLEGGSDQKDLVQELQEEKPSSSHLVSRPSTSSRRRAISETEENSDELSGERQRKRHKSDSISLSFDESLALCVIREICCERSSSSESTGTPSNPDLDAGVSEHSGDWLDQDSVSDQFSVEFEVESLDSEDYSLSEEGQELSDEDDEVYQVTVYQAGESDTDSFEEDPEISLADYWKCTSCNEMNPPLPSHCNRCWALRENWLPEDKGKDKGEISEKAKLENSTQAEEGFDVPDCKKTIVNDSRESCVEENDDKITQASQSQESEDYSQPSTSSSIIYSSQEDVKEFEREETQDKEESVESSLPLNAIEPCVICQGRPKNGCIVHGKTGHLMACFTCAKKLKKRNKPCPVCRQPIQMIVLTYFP
# MPTP block: blocks calcium-induced mitochondrial swelling; inhibition, % at 10 µM; isolated mouse mitochondria, Ca2+ swelling absorbance, 30 min; AID 602449; 360,000 compounds, 1.4% hits;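 active = inhibition of 50% or more, scaled per plate between neutral and stimulator controls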;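 note: 0% = DMSO wells given calcium and 100% = 1 mM EGTA wells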
# Gli-Sufu antag: blocks Gli-Sufu signaling in a luciferase reporter; 340,000 compounds, 0.74% hits; inhibition, % at 5 µM; Sufu-KO-LIGHT fibroblasts, Gli luciferase reporter luminescence;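 active = inhibition above about 55%, limit read from the data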;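 note: 0% = DMSO-treated cells and 100% = wells with medium but no cells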
# CSC inhib: cancer stem cell inhibition | 300,000 compounds, 1.1% hits | AID 2717 | cancer stem cell-like cells viability, luminescence | inhibition, % at 7.5 µM; in the data active = inhibition above about 75%; tested in HMLE shEcad cells
# GRIN3A LBD mod: NR3A (human) ligand-binding domain modulation; AID 1259313; NR3A LBD differential scanning fluorimetry, Tm shift; 0% = protein alone, 100% = glycine-bound protein; 340,000 compounds, 2.5% hits; Tm shift relative to glycine control, % at 25 µM;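 active = melting temperature shift of at least 10% of the positive control shift, at one fixed dose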
# Beta cell apopt: beta cell apoptosis inhibition; INS-1E cytokine-induced death, ATP luminescence, 48 h; percent of positive-control rescue, neutral wells zero; protection from apoptosis, % (test concentration not listed); 300,000 compounds, 0.8% hits;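 active = Every replicate reaches about 75%, or at least half do and their mean reaches it too, limit read from the data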;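 note: 0% = cytokine-treated negative control wells and 100% = positive control rescue; higher means more ATP so stronger rescue from cytokine killing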
# MPTP counter: Rhodamine 123 counter-screen of mitochondrial pore hits; isolated mitochondria, membrane potential, Rhodamine 123 fluorescence; inhibition, % at 10 µM; AID 624504; shares compounds with MPTP block; 5,000 compounds, 78% hits; in the data active = inhibition above about 22%;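 note: 0% = DMSO vehicle and 100% = positive control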
# MPTP abs DR: dose response confirmation of mitochondrial permeability transition pore inhibitors | shares compounds with MPTP block | isolated mitochondria swelling, absorbance | IC50, µM | 780 compounds, 58% hits | AID 651561; in the data active = IC50 below about 20 µM
# MPTP cs DR: counter-screen for mitochondrial permeability transition pore inhibitors, dose response; isolated mitochondria counterscreen, fluorescence read-out; shares compounds with MPTP block; IC50, µM; 780 compounds, 49% hits; in the data active = IC50 below about 80 µM
# Starred values were filed as active, the others as inactive; i = inactive; ? = inconclusive; · = not tested or not shown; ! = a repeat was not active. A selection: hits, their analogues and other compounds. The true share with any hit is near 6.6%.
SMILES,Mdm2 MdmX PPI,MPTP block,Gli-Sufu antag,CSC inhib,GRIN3A LBD mod,Beta cell apopt,MPTP counter,others
CC(=O)N1CCOc2ccc(S(=O)(=O)N3CCC(C(=O)Nc4cc(C)cc(C)c4)CC3)cc21,-3,-1,9,-13,-3,4,·,
CCN(CC)C(=O)Cn1cc(C(=O)C(=O)NCCCn2ccnc2)c2ccccc21,-2,-1,0,-9,0,-5,·,
O=C(/C(=N\Nc1ccc([N+](=O)[O-])cc1)Sc1nnnn1-c1ccccc1)c1ccccc1,4,94*,-7,42,-11,17,90*,
CCC(=O)c1ccc(N2CCN(C(=O)COc3ccccc3F)CC2)c(F)c1,11,5,1,10,0,·,·,
O=C(Cn1c(NCCCCl)nc2ccccc21)c1ccccc1,3,1,17,-7,1,0,·,
Cc1cc(-n2c(C)cc(C(=O)CSc3[nH]c(=O)cc(C(F)(F)F)c3C#N)c2C)no1,31,57*,-4,21,4,-5,72*,
O=C(NC(=S)NNC(=O)[C@H]1C[C@@H]1c1ccccc1)c1ccc(F)cc1,49,0,-3,23,-2,·,·,
N#CC1=C(N)Oc2c(ccc3ccccc23)C1c1cccs1 (stereo not drawn),-27,·,-50,53,2,19,·,
CC(C)COc1ccc(-c2nnc(-c3ccncc3)o2)cc1,-80,59*,-64,-6,0,6,51*,
O=C(Cc1csc(NC(=O)Nc2ccc(Cl)cc2)n1)NC1CCCC1,-1,94*,-9,-4,13*,1,81*,
CCOC(=O)c1nn(C)c2[nH]c(=O)n(C)c(=O)c12,·,-3,-24,·,5,·,·,
CCN1CCc2c(sc(NC(=S)NC(=O)c3ccccc3)c2C#N)C1,-25,-1,-24,4,0,-7,·,
CCN(CC)S(=O)(=O)c1ccc(S(=O)(=O)Nc2ccc3c(c2)oc2ccccc23)cc1,20,60*,14,48,24*,-5,84*,
Nc1cc(S(=O)(=O)c2ccc(N3CCCCC3)c(N)c2)ccc1N1CCCCC1,·,94*,·,·,·,·,105*,
COc1ccc2oc(C(=O)N(C)CCOc3ccc(Cl)cc3)c(C)c2c1,15,122*,-11,7,-1,-2,6,MPTP abs DR=i;MPTP cs DR=52*
O=C1CCCC2=C1C(c1ccccc1)C1C(=O)c3ccccc3C1=N2 (stereo not drawn),7,4,-3,-39,-10,?,·,
COc1ccc(NC(=S)NC(NC(C)=O)C(Cl)(Cl)Cl)c([N+](=O)[O-])c1 (stereo not drawn),18,4,-2,-5,-2,-3,·,
O=C(CSc1nnc(CNC(=O)c2ccccc2F)o1)c1ccc(Cl)cc1,-3,69*,3,-8,1,7,13,MPTP abs DR=i;MPTP cs DR=26*
CCn1c(NC(=S)Nc2ccccc2)nc2ccccc21,-11,0,-16,13,-1,·,·,
COc1ccc(S(=O)(=O)NNC(=O)C2Cc3c(ccc4ccccc34)O2)cc1 (stereo not drawn),12,80*,15,-8,-1,8,54*,
Cc1nnc2ccc(Oc3ccc(-c4ccccc4)cc3)nn12,15,74*,18,-3,-5,92*,66*,
Cc1onc(-c2c(Cl)cccc2Cl)c1C(=O)Nc1ccc(C(N)=O)cc1,-8,2,-5,-8,-2,-3,·,
O=S(=O)(Nc1cccnc1Cl)c1ccc(F)cc1,-17,-1,-13,·,-1,-1,·,
COc1cccc(C(=O)NCCC(=O)NCc2cc(=O)n(C)c(=O)n2C)c1,-12,-2,-2,-18,1,3,·,
N#CNC(=Nc1cccc(F)c1)SCc1ccccc1F,19,77*,-7,24,-4,6,91*,
SMILES,Mdm2 MdmX PPI,MPTP block,Gli-Sufu antag,CSC inhib,GRIN3A LBD mod,Beta cell apopt,MPTP counter,others
O=S(=O)(/N=C(/Nc1cccnc1Cl)c1ccccc1)c1ccccc1,2,1,6,24,1,-7,·,
COc1ccc(-c2cc3c(=O)n(CC(=O)NCCCN4CCN(Cc5ccccc5)CC4)ncn3n2)cc1,-22,91*,35,-1,5,57,51*,
Cc1sc2nc(CSC(C)C(=O)Nc3cc(S(C)(=O)=O)ccc3Cl)[nH]c(=O)c2c1C (stereo not drawn),11,1,1,-4,-3,4,·,
COc1ccc2[nH]c(C(O)(Cc3cccnc3)Cc3cccnc3)cc2c1,-15,-2,-6,3,0,-1,·,
CCC(C)(C)c1ccc(OCC(=O)Nc2ccncc2)cc1,9,105*,29,35,1,-8,81*,
CCCCCCC(C)NC(=S)Nc1cc(S(=O)(=O)N(C)C)ccc1C (stereo not drawn),-3,64*,9,12,1,7,79*,
O=[N+]([O-])c1cccnc1NCCc1c[nH]c2ccccc12,-75,0,-64,3,1,-1,·,
Fc1ccc(/C=C\c2nccc3c2[nH]c2ccccc23)cc1,39,87*,-16,30,13*,3,80*,
CC1(C)Cc2ccccc2-c2nc(-c3ccccc3)oc(=O)c21,-7,70*,-7,30,4,1,-4,MPTP abs DR=7.6*;MPTP cs DR=>80
COc1ccc(-c2[nH]c(-c3cc(OC)c4c(c3)OCO4)nc2-c2ccccc2)cc1,26,95*,21,73,2,8,69*,
Cc1cccc(Nc2nnc(SCC(=O)Nc3ncc(C(F)(F)F)cc3Cl)s2)c1C,13,2,9,-6,-8,-1,·,
COc1ccccc1C(=O)C1CCCN(Cc2cn[nH]c2C2CCCCC2)C1 (stereo not drawn),21,-2,27,-4,2,4,·,
CCc1ccc2c(c1)cc(CN(C(=S)Nc1ccc(Cl)cc1)C1CC1)c1nnnn12,23,146*,-3,7,1,-11,10,MPTP abs DR=>100;MPTP cs DR=>80
CCN(CC)C(=S)Nc1ccc(Cl)c(Cl)c1,11,71*,6,-42,0,-11,59*,
CC(C)(C)NC(=O)CSc1ccc(S(=O)(=O)N2CCOCC2)cn1,16,0,1,·,0,-2,·,
Cc1ccc(C2CC(c3cccc(Cl)c3)n3nc(N)nc3N2)cc1 (stereo not drawn),-11,-1,6,-32,1,-1,·,
O=C(Nc1cccc([N+](=O)[O-])c1)Nc1cccc([N+](=O)[O-])c1,45,91*,8,·,26*,43,78*,
CCN(C)C1CN(Cc2cn(Cc3ccc(F)cc3)nn2)S(=O)(=O)C1 (stereo not drawn),·,1,·,·,·,·,·,
CN(C)CCN(C(=O)/C=C/c1cccs1)c1nc2ccc(Br)cc2s1,27,6,13,20,-2,7,·,
